# An excerpt weighted towards active compounds, which were near 6% of everything screened.
# D1 ag – human D1 receptor agonism; HEK293 T-REx D1 cells, calcium flux, agonist mode; activation, % at 2 µM; 1% of 360,000 active; AID 504660; in the data active = activation above about 30%; also: 0% is about no effect
# Target sequence (P21728 whole entry, looked up): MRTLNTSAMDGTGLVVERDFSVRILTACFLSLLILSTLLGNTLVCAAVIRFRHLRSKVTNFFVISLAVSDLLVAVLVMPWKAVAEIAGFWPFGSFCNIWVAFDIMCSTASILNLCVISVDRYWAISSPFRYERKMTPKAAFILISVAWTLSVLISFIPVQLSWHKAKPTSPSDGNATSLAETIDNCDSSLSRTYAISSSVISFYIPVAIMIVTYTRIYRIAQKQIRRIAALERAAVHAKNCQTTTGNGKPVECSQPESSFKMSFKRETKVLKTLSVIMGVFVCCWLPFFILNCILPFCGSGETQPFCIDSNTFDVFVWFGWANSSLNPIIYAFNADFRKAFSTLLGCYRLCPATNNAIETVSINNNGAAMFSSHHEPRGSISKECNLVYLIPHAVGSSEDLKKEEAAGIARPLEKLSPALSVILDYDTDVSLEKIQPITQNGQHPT
#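 Tetracycline-induced HEK293 TREx D1 cells, force-coupled to calcium signalling, were dye-loaded with a no-wash calcium kit. Compound was pin-added after a 10 s baseline. Fluorescence was read kinetically at 1 cycle/s for 180 s, with calcium rises flagged as agonism.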
# D1 antag – antagonists of human D1 dopamine receptor. P21728. HEK293 TREx D1 cells, calcium flux, dopamine EC80; active compounds read low. activity change, negative = inhibition, % at 10 µM. 3.2% of 360,000 active. AID 504652; in the data active = activity change below about -30%; also: % is scaled to controls: 0 for no effect and ±100 for the full control effect
#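 Calcium flux readout: force-coupled, inducible Hek293 Trex D1 line, cells induced overnight at 30 C with tetracycline, dye-loaded 30–90 min at RT. Antagonism scored against EC80 dopamine challenge given 180 s after compound.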
# D3 antag – blocks the human D3 dopamine receptor; P35462; D3R cells, DiscoveRx beta-arrestin luminescence, antagonist mode; active compounds read low; max response, negative = inhibition, %; 2.5% of 360,000 active; in the data active = max response below about -50%; inconclusive = no clear call, values can overlap the other calls; also: % is scaled to controls: 0 for no effect and ±100 for the full control effect
#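 Cells plated overnight at 1500 cells/well, then exposed to library compounds with dopamine controls for 90 minutes at 37 degrees C. DiscoveRx reagent added for 30–60 minutes at room temperature; luminescence read, quantitative HTS format.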
# D3 ag – agonists of human D3 dopamine receptor; D3R DiscoveRx beta-arrestin cells, luminescence, 90 min; max activation, %; P35462; 0.58% of 410,000 active; in the data active = max activation above about 30%; also: 0% is about no effect
#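 Cells at 1500/well, incubated overnight, then treated with pinned compounds (dopamine as control) for 90 min at 37 degrees C. DiscoveRx reagent added for 30 - 60 minutes at room temperature; luminescence read.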
# D1 potentiator – enhances dopamine response at the human D1 receptor; 0.036% of 360,000 active; P21728; potentiation, % at 10 µM; AID 504651; HEK293 TREx D1 cells, calcium flux, dopamine EC20 potentiation; in the data active = potentiation above about 30%; also: 0% is about no effect
# * hit, by the source's call; ? = inconclusive; / = no result given.
SMILES,D1 ag,D1 antag,D3 antag,D3 ag,D1 potentiator
C/C(=N\NC(=O)c1cccc2ccccc12)c1ccccn1,13.1,-10.0,-92.9*,-33.0,-3.0
CC(C)CC1Nc2ncnc(N3CCN(c4ccccc4)CC3)c2N(Cc2ccc(Br)cc2)C1=O (configuration not stated),2.6,-1.7,0.0,0.0,3.6
Cc1cc(C(=O)N2CCN(c3cccc(C)c3C)CC2)c2c(C)nn(-c3ccccc3)c2n1,3.5,-1.1,/,-4.0,0.4
O=C(Nc1cc(Cl)ccc1O)c1snnc1-c1ccccc1,19.4,-38.7*,27.6,3.1,-2.9
COc1c(Cl)cc(C(=O)Nc2ccccc2C(=O)O)cc1Cl,3.3,-36.9*,18.3,1.1,6.1
CCN(CC)S(=O)(=O)c1cccc(C(=O)N/N=C2\CC(=O)CC(C)(C)C2)c1,3.7,-17.8,1.9,0.3,-1.8
COc1ccc(-n2c(=O)c3c4c(sc3n(Cc3c(F)cccc3Cl)c2=O)CN(C(C)=O)CC4)cc1OC,1.5,-2.2,/,-12.2,0.1
Cc1nn(C)c(C)c1S(=O)(=O)N(CC(=O)NCCc1ccc(Cl)cc1)c1ccc(C(C)C)cc1,4.1,-10.3,/,-17.4,-0.1
CCn1cc(CN2CCC(C(=O)Nc3ccc(Oc4ccccc4F)cc3)CC2)c(C)n1,19.6,-4.3,?,-12.3,-10.2
CC(=O)Nc1ccc(NC(=O)CSc2ccc(C(F)(F)F)cc2[N+](=O)[O-])cc1,0.6,8.0,-10.8,-3.7,-2.2
Cc1cccc(N2CCN(C(=S)Nc3ccc4nc(N5CCN(C)CC5)cc(C)c4c3)CC2C)c1 (configuration not stated),2.9,-72.8*,-21.8,-18.5,-5.7
CCCCc1nn2c(=O)cc(COC(=O)C(C)Oc3ccccc3)nc2s1 (configuration not stated),6.8,4.1,/,-6.8,3.5
COc1cccc(NC(=O)c2nn(-c3ccc(C)cc3)c(=O)n(C)c2=O)c1,1.7,-7.9,/,-7.6,-4.0
COCCNC(=O)C(c1ccc(C)cc1)N(Cc1ccccc1)C(=O)CCC(=O)Nc1ccccn1 (configuration not stated),1.3,7.0,-7.8,-4.1,-4.0
CCN(CC)S(=O)(=O)c1ccc(C(=O)Nc2nnc(CSC)o2)cc1,1.6,-5.7,1.7,8.5,-7.3
O=C(NC1CCCC1)C1CCN(C(=O)c2ccc(-c3ccccc3)cc2)CC1,4.8,-37.9*,-14.1,-13.7,-2.5
O=[N+]([O-])c1cccc(COc2cccc(CN3CCCCC3)c2)c1,/,/,-76.8*,-62.3,/
CCc1cccc(-n2nnc(-c3nsc(NC(=O)c4cccs4)n3)c2C)c1,16.9,-11.1,/,-3.5,-1.6
Cc1cccc(-c2nc3ccccc3c(=O)[nH]2)c1,0.1,-30.4*,-4.2,10.5,9.5
COc1ccc(F)cc1C(=O)C1CCCN(C(=O)CSc2ccccn2)C1 (configuration not stated),0.0,2.9,10.9,1.3,8.5
COC(=O)c1ccc(-n2c(/C=C\c3cccc(Br)c3)nc3ccccc3c2=O)cc1,4.4,-31.7*,/,-5.7,-1.6
COc1ccc(-c2nc3scc(CCNS(=O)(=O)c4ccc(Oc5ccccc5)cc4)n3n2)cc1OC,9.9,/,/,0.5,-0.8
COc1cc(Cl)c(C)cc1NC(=O)CC1Oc2ccccc2NC1=O (configuration not stated),-0.7,0.8,/,1.3,-2.9
O=C(O)C1CCN(S(=O)(=O)c2cccc3cccnc23)CC1,7.7,5.6,3.6,7.5,/
CSCCC(NS(=O)(=O)c1ccc2c(c1)oc(=O)n2C)C(=O)N1CCN(c2cc(Cl)ccc2C)CC1 (configuration not stated),1.6,-8.9,/,-13.2,-0.1
SMILES,D1 ag,D1 antag,D3 antag,D3 ag,D1 potentiator
CC1=C(C(=O)Nc2ccc(C)cc2C)C(c2ccc([N+](=O)[O-])cc2)n2ncc(C(=O)Nc3ccc(F)cc3)c2N1 (configuration not stated),3.3,-1.4,/,4.1,0.3
Cc1ncc(CN2CCCC(C(=O)Nc3ccc(-c4cccc(F)c4)cc3)C2)n1C (configuration not stated),15.6,-31.6*,?,-9.4,-12.8
Cn1cnc2c(=O)oc3ccc(S(=O)(=O)N4CCN(c5cccc(Cl)c5)CC4)cc3c21,0.9,-4.6,/,-11.9,-2.4
c1ccc(-c2nc(N3CCNCC3)nc3ccccc23)cc1,34.1*,-9.7,-11.6,-3.2,-6.7
COC1CCCN(C(=O)c2ccc(OC3CCN(CCc4ccccc4)CC3)cc2)C1 (configuration not stated),4.3,-1.0,-54.8*,-10.3,-3.9
CC(C)(C)c1ccc(C(=O)Nc2nnc(C3=COCCO3)o2)cc1,0.9,-6.2,-71.2*,-14.4,-7.5
COc1cc(C(=O)OCCc2cc3ccccc3c(=O)o2)cc(OC)c1OC,3.6,/,62.9,34.2*,-3.0
O=C1C(Cc2ccccc2)Nc2ncnc(N3CCOCC3)c2N1Cc1ccc(Br)cc1 (configuration not stated),0.8,9.0,-65.7*,-27.0,-5.2
COc1cccc(CCNC(=O)c2cnc3sc(N4CCCCCC4)nn3c2=O)c1,0.9,-18.3,/,2.6,1.9
COc1cccc(CNC(=O)CC(c2ccc(C)cc2)N2Cc3ccccc3C2=O)c1 (configuration not stated),-1.2,-32.1*,/,-5.8,-1.9
CCN(Cc1cnn(C)c1)Cc1nc(Cc2ccccc2Cl)no1,3.3,12.2,-11.5,42.2*,-1.2
O=C(Nc1ccccc1C(=O)NCCCN1CCOCC1)c1ccc(F)cc1F,1.2,-6.7,5.6,5.6,7.0
CCCN(CCC)CCCNC(=S)Nc1ccc2nc3n(c(=O)c2c1)CCCCC3,0.0,-30.2*,-7.6,-7.2,-10.2
CN1C(=O)N(C)C2(c3ccccc3)N(C)C(=O)NC12c1ccccc1 (configuration not stated),3.6,2.6,-57.4*,-5.7,3.5
COc1ccc(CNC(=O)CSc2ncc3c(n2)-c2ccc(Cl)cc2N(Cc2ccc(F)cc2)S3(=O)=O)cc1OC,0.2,15.1,/,-23.3,-1.1
C#CCOCCOCCOCCNc1nc(N2CCN(C(=O)CCCCCCCCCCNC(=O)[C@H](CCCCN)n3cc(C[C@@H](C)CC)nn3)CC2)nc(N2CCN(C(=O)CCCCCCCCCCNC(=O)[C@@H]([C@H](C)O)n3cc(C)nn3)CC2)n1,10.6,29.3,-59.1*,-12.4,15.8
Cc1ccc(C(=O)NC(=S)Nc2ccc(S(=O)(=O)N3CCN(C)CC3)cc2)cc1,6.8,-56.5*,-21.0,9.8,-17.1
C/C(O)=c1/cnc2nc3ccccc3n2c1=O,3.5,-43.5*,1.3,0.1,-7.8
O=C(Oc1ccc2c(c1)O/C(=C\c1ccncc1)C2=O)c1cccs1,36.6*,-9.7,?,-1.1,-4.0
CSc1ncc(C(=O)Nc2ccc(C)c(Cl)c2)c(-c2ccccc2)n1,12.3,4.4,/,-3.6,0.9
CCN1C(=O)/C(=C/c2cn(C)nc2C)SC1=S,-0.7,-5.7,9.5,2.3,-4.2
O=C(NCNC(=O)c1ccccc1)c1ccccc1,0.7,-19.0,-15.3,-14.3,-5.0
O=C(c1ccc([N+](=O)[O-])cc1)N1CCc2ccccc21,/,/,-55.5*,-27.4,/

# Compound activity (PubChem BioAssay)
